Source: PubChem BioAssay
The source made the active and inactive calls. No rule for the calls is given here.

Target: L-lactate dehydrogenase (Plasmodium falciparum (isolate CDC / Honduras)) (UniProt Q27743)
Assay: PfLDH activity inhibition – cell lysate, 3D7 strain, counter-screen for P. falciparum growth inhibition project (AID 2304);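 also: 0% = vehicle and 100% = reference inhibitor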
Conditions: P. falciparum 3D7 crude extract, LDH APAD/NBT absorbance; at 2 µM; active compounds read high

Sequence of L-lactate dehydrogenase (Plasmodium falciparum (isolate CDC / Honduras)) (Q27743 whole entry, looked up): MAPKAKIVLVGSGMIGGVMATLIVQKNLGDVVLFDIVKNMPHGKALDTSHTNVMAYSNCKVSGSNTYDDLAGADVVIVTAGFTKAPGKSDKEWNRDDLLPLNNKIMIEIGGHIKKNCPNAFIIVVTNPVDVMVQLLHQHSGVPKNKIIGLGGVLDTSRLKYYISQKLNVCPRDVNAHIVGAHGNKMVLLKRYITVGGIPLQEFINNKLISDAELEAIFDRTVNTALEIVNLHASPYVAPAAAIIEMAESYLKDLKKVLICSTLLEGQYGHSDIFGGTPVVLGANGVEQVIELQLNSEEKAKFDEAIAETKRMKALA

Row | SMILES | inhibition
1 | CC(C)c1ccc(NC(=O)Nc2ccc(CCNCCCc3ccccc3)cc2)cc1 | 1% (inactive)
2 | CC(C)NCc1cccc(-c2cccc(NC(=O)c3cccc(Cl)c3)c2)c1 | -10% (inactive)
3 | CC[C@@H]([C@@H](Cc1cc2ccccc2s1)C(=O)N[C@@H](CCCCNC(=O)OCc1ccccc1)C(=O)Nc1ccccn1)N(O)C=O | 6% (inactive)
4 | Cc1cccc2[nH]c(-c3cccc(-c4ccc(NC(=O)Nc5ccc(F)c(F)c5F)cc4)c3)nc12 | -4% (inactive)
5 | C=CCNC(=O)CCCN=C(N)N | -1% (inactive)
6 | O=C(Nc1cccc(F)c1)c1ccc(C(=O)NC2CCN(CC3CCCCC3)CC2)cc1 | -7% (inactive)
7 | COc1ccc(CCCc2nc(N)nc(N)c2-c2ccc(Cl)cc2)cc1 | 2% (inactive)
8 | CN1CCN(CCCN(Cc2cccc(-c3ccc(CNCCc4ccccc4)cc3)c2)C(=O)c2cccs2)CC1 | 2% (inactive)
9 | O=C(Nc1cccc(CN2CCN(C(=O)c3cccc(Cl)c3)CC2)c1)c1ccco1 | 2% (inactive)
10 | CN1CCN(c2cccc(-c3nnc(-c4ccc(OCC(=O)NCc5ccc(C(F)(F)F)cc5)c([N+](=O)[O-])c4)o3)c2)CC1 | -4% (inactive)
11 | CCn1c(-c2cc(C)on2)nc2cnc(Oc3ccc(C(=O)N4CC(=O)N(C)C4C(C)(C)C)cc3)cc21 (stereo not given) | 4% (inactive)
12 | O=C(NCCCCCCNCc1ccc(-c2ccccc2)cc1)Nc1ccc(Cl)c(Cl)c1 | -1% (inactive)
13 | O=C(Nc1ccc(Oc2cccnc2)cc1)C1CCN(Cc2cc(Cl)ccc2O)CC1 | -2% (inactive)
14 | CN1Cc2cc(NC(=O)/C=C/c3ccccc3Cl)ccc2C(C)(C)C1 | -3% (inactive)
15 | COc1ccc2c(NN=C(C)c3ccccn3)cc(C)nc2c1 | -5% (inactive)
16 | c1ccc2[nH]c(-c3ccc(-c4ccc(CN5CCC(N6CCCCC6)CC5)cc4)s3)nc2c1 | -5% (inactive)
17 | Cc1cc(C)cc(OCC(O)CN(Cc2cc(Cl)cc(Cl)c2)C(=O)Nc2ccc([N+](=O)[O-])cc2)c1 (stereo not given) | 4% (inactive)
18 | O=c1cc(NCCCNCc2cc(C(F)(F)F)ccc2F)[nH]c2ccccc12 | -2% (inactive)
19 | CC(NCC(O)Cn1c2ccccc2c2ccccc21)c1ccccc1 (stereo not given) | 9% (inactive)
20 | Cc1c(C(=O)N(C)C)sc2c1c(=O)n(Cc1ccccc1)c(=O)n2CC(=O)Nc1ccccc1F | -1% (inactive)

Row | SMILES | inhibition
21 | C=CCC(C(=O)Nc1ccnc2ccc(OC)cc12)C1CCN(CCCCCCC)CC1 (stereo not given) | -7% (inactive)
22 | Cc1cccc(NC(=O)Nc2cccc(-c3ccc(-c4nc5ccc(C(F)(F)F)cc5[nH]4)cc3)c2)c1 | -1% (inactive)
23 | CCc1cc(Cc2cnc(N)nc2N)cc(CC)c1OC | 8% (inactive)
24 | CCCCCCCN(CCCCCCC)CCCC(=O)Nc1ccnc2ccc(OC)cc12 | -5% (inactive)
25 | CC(C)CCNCc1ccc(OCc2cccc(COc3ccc(CNCCC(C)C)cc3I)c2)c(I)c1 | 2% (inactive)
26 | CCCCCc1cc(O)c2c(c1)OC(C)(C)C=C2C1=CCN(Cc2ccsc2)CC1 | -1% (inactive)
27 | Clc1cc(Nc2ncnc3sc(C#C[C@H]4CCCN4)cc23)ccc1OCc1cccnc1Cl | -3% (inactive)
28 | Oc1ccc(CCCNc2nc(NCc3cccc4ccccc34)nc(N3CCCNCC3)n2)cc1 | -2% (inactive)
29 | Cc1noc(C)c1-c1ccc2c(Nc3ccccc3C(C)(C)C)c(C(=O)NCc3ccc4c(c3)OCO4)cnc2c1 | -3% (inactive)
30 | CCN(CC)CCOc1ccc(C(O)(C#CC(O)(c2ccccc2)c2ccc(OCCN(CC)CC)cc2)c2ccccc2)cc1 (stereo not given) | 4% (inactive)
31 | COc1ccc(-n2ncc(C(=O)N3CCC4(C3)C(=O)N(c3ccccc3)c3ccccc34)c2C)cc1 (stereo not given) | 0% (inactive)
32 | O=S(=O)(Nc1cccc(CCN2CCC(N3CCCCC3)CC2)c1)c1ccc2c(c1)OCCO2 | -1% (inactive)
33 | CN1CCN(CC(=O)Nc2ccc(-c3cccc(-c4nc5ccc(F)cc5[nH]4)c3)cc2)CC1 | 3% (inactive)
34 | CC(C)(C)NC(=O)c1ccc(Oc2ccc(OC(F)(F)F)cc2)c(NC(=O)C(C)(C)C)c1 | 3% (inactive)
35 | CCCCCN1CCCC(CNS(=O)(=O)c2cccc(C(=O)Nc3ccc(C(F)(F)F)cc3)c2)C1 (stereo not given) | 4% (inactive)
36 | O=C(NCCNc1ccnc(NCc2ccc(F)cc2)n1)c1cc2ccccc2s1 | -5% (inactive)
37 | NC1CCN(Cc2cccc(-c3ccc(-c4nc5ccccc5[nH]4)s3)c2)C1 (stereo not given) | -1% (inactive)
38 | Cc1[nH]c(C)c(-c2ccc(OCc3cccc(C(F)(F)F)c3)nc2)c(=O)c1Br | -2% (inactive)
39 | CCSc1nnc(C2CCCN(CC(=O)Nc3cc(C(F)(F)F)ccc3Cl)C2)n1CC (stereo not given) | 5% (inactive)
40 | Cc1cc(NN=Cc2cccc(F)c2)c2ccc(F)cc2n1 | -2% (inactive)

System: not listed separately
Assay: inhibition of 3D7 malaria parasite growth – strain 3D7 (AID 2306);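 also: 0% = DMSO wells and 100% = chloroquine plus artemisinin control wells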
Conditions: P. falciparum 3D7 erythrocytic growth, LDH absorbance, 72 h; at 2 µM; active compounds read high

Row | SMILES | growth inhibition
41 | CC(C)c1ccc(NC(=O)Nc2ccc(CCNCCCc3ccccc3)cc2)cc1 | 101% (active)
42 | CC(C)NCc1cccc(-c2cccc(NC(=O)c3cccc(Cl)c3)c2)c1 | 98% (active)
43 | CC[C@@H]([C@@H](Cc1cc2ccccc2s1)C(=O)N[C@@H](CCCCNC(=O)OCc1ccccc1)C(=O)Nc1ccccn1)N(O)C=O | 96% (active)
44 | Cc1cccc2[nH]c(-c3cccc(-c4ccc(NC(=O)Nc5ccc(F)c(F)c5F)cc4)c3)nc12 | 101% (active)
45 | C=CCNC(=O)CCCN=C(N)N | 98% (active)
46 | O=C(Nc1cccc(F)c1)c1ccc(C(=O)NC2CCN(CC3CCCCC3)CC2)cc1 | 96% (active)
47 | COc1ccc(CCCc2nc(N)nc(N)c2-c2ccc(Cl)cc2)cc1 | 94% (active)
48 | CN1CCN(CCCN(Cc2cccc(-c3ccc(CNCCc4ccccc4)cc3)c2)C(=O)c2cccs2)CC1 | 101% (active)
49 | O=C(Nc1cccc(CN2CCN(C(=O)c3cccc(Cl)c3)CC2)c1)c1ccco1 | 96% (active)
50 | CN1CCN(c2cccc(-c3nnc(-c4ccc(OCC(=O)NCc5ccc(C(F)(F)F)cc5)c([N+](=O)[O-])c4)o3)c2)CC1 | 90% (active)
51 | CCn1c(-c2cc(C)on2)nc2cnc(Oc3ccc(C(=O)N4CC(=O)N(C)C4C(C)(C)C)cc3)cc21 (stereo not given) | 81% (active)
52 | O=C(NCCCCCCNCc1ccc(-c2ccccc2)cc1)Nc1ccc(Cl)c(Cl)c1 | 90% (active)
53 | O=C(Nc1ccc(Oc2cccnc2)cc1)C1CCN(Cc2cc(Cl)ccc2O)CC1 | 83% (active)
54 | CN1Cc2cc(NC(=O)/C=C/c3ccccc3Cl)ccc2C(C)(C)C1 | 99% (active)
55 | COc1ccc2c(NN=C(C)c3ccccn3)cc(C)nc2c1 | 102% (active)
56 | c1ccc2[nH]c(-c3ccc(-c4ccc(CN5CCC(N6CCCCC6)CC5)cc4)s3)nc2c1 | 99% (active)
57 | Cc1cc(C)cc(OCC(O)CN(Cc2cc(Cl)cc(Cl)c2)C(=O)Nc2ccc([N+](=O)[O-])cc2)c1 (stereo not given) | 95% (active)
58 | O=c1cc(NCCCNCc2cc(C(F)(F)F)ccc2F)[nH]c2ccccc12 | 94% (active)
59 | CC(NCC(O)Cn1c2ccccc2c2ccccc21)c1ccccc1 (stereo not given) | 96% (active)
60 | Cc1c(C(=O)N(C)C)sc2c1c(=O)n(Cc1ccccc1)c(=O)n2CC(=O)Nc1ccccc1F | 97% (active)

Row | SMILES | growth inhibition
61 | C=CCC(C(=O)Nc1ccnc2ccc(OC)cc12)C1CCN(CCCCCCC)CC1 (stereo not given) | 86% (active)
62 | Cc1cccc(NC(=O)Nc2cccc(-c3ccc(-c4nc5ccc(C(F)(F)F)cc5[nH]4)cc3)c2)c1 | 101% (active)
63 | CCc1cc(Cc2cnc(N)nc2N)cc(CC)c1OC | 90% (active)
64 | CCCCCCCN(CCCCCCC)CCCC(=O)Nc1ccnc2ccc(OC)cc12 | 100% (active)
65 | CC(C)CCNCc1ccc(OCc2cccc(COc3ccc(CNCCC(C)C)cc3I)c2)c(I)c1 | 91% (active)
66 | CCCCCc1cc(O)c2c(c1)OC(C)(C)C=C2C1=CCN(Cc2ccsc2)CC1 | 98% (active)
67 | Clc1cc(Nc2ncnc3sc(C#C[C@H]4CCCN4)cc23)ccc1OCc1cccnc1Cl | 101% (active)
68 | Oc1ccc(CCCNc2nc(NCc3cccc4ccccc34)nc(N3CCCNCC3)n2)cc1 | 96% (active)
69 | Cc1noc(C)c1-c1ccc2c(Nc3ccccc3C(C)(C)C)c(C(=O)NCc3ccc4c(c3)OCO4)cnc2c1 | 96% (active)
70 | CCN(CC)CCOc1ccc(C(O)(C#CC(O)(c2ccccc2)c2ccc(OCCN(CC)CC)cc2)c2ccccc2)cc1 (stereo not given) | 99% (active)
71 | COc1ccc(-n2ncc(C(=O)N3CCC4(C3)C(=O)N(c3ccccc3)c3ccccc34)c2C)cc1 (stereo not given) | 88% (active)
72 | O=S(=O)(Nc1cccc(CCN2CCC(N3CCCCC3)CC2)c1)c1ccc2c(c1)OCCO2 | 91% (active)
73 | CN1CCN(CC(=O)Nc2ccc(-c3cccc(-c4nc5ccc(F)cc5[nH]4)c3)cc2)CC1 | 100% (active)
74 | CC(C)(C)NC(=O)c1ccc(Oc2ccc(OC(F)(F)F)cc2)c(NC(=O)C(C)(C)C)c1 | 89% (active)
75 | CCCCCN1CCCC(CNS(=O)(=O)c2cccc(C(=O)Nc3ccc(C(F)(F)F)cc3)c2)C1 (stereo not given) | 96% (active)
76 | O=C(NCCNc1ccnc(NCc2ccc(F)cc2)n1)c1cc2ccccc2s1 | 99% (active)
77 | NC1CCN(Cc2cccc(-c3ccc(-c4nc5ccccc5[nH]4)s3)c2)C1 (stereo not given) | 100% (active)
78 | Cc1[nH]c(C)c(-c2ccc(OCc3cccc(C(F)(F)F)c3)nc2)c(=O)c1Br | 99% (active)
79 | CCSc1nnc(C2CCCN(CC(=O)Nc3cc(C(F)(F)F)ccc3Cl)C2)n1CC (stereo not given) | 99% (active)
80 | Cc1cc(NN=Cc2cccc(F)c2)c2ccc(F)cc2n1 | 101% (active)
